According to PubChem BioAssay (NCATS):
Inconclusive results are not listed. A number with no mark means an inactive call. Active and inactive are the calls of the source. The call rests on the fitted dose curve; in most records, active means well fitted inhibition curve with a large enough effect; inconclusive means small, poorly fitted or top-dose-only effect; inactive means no such curve, though single readings can be large or run the other way. Where a SMILES comes first, the peptide text is derived from it.

assay: Primary fluorescence-based thiol-reactive (MSTI) qHTS assay for identification of artifact compounds. (AID 1845221); conditions: MSTI thiol-reactivity probe, 1 h; series mostly up to 53.8 µM; activity change, negative = thiol reactive: at the top concentration; further: nearly all actives have a fitted effect of over 65% in size;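 on activity change, negative = thiol reactive: thiol-reactive compounds lower the probe fluorescence signal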
Method in brief: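 One-hour, room-temperature, dark incubation of compound with 4 uM MSTI in PBS (pH 7.4, 2% DMSO) precedes a fluorescence read at 525 nm excitation, 598 nm emission; Hill-equation fitting yields concentration-response values.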
Potency means the concentration at half of the fitted maximal effect.

Row | SMILES | Potency | activity change, negative = thiol reactive
1 | CC(C)c1cc2c(c(O)c1O)[C@@]13CCCC(C)(C)C1[C@@H](O)[C@@H]2OC3=O (stereo not given in full) | 0.927 µM (active) | –
2 | O=C(Nc1ccccc1)Nc1ccc(-c2ccc(C(=O)C3CCCC3C(=O)O)cc2)cc1 (stereo not given) | – | 333%
3 | COC(=O)C(Cc1ccccc1)NC(=O)c1ccccc1 (stereo not given) | – | 0.627%
4 | COc1cc(CO)cc(OC)c1O[C@@H]1O[C@H](CO)[C@@H](O)[C@H](O)[C@H]1O | – | -15.7%
5 | CCc1cc(CC[C@]2(C3CCCC3)CC(O)=C(Cc3nc4nc(C)cc(C)n4n3)C(=O)O2)cc(CC)n1 | – | 35.1%
6 | C[C@@H]1O[C@@H](O[C@@H]2[C@@H](O)[C@H](O[C@H]3[C@H](O[C@H]4CC[C@@]5(C)C(CC[C@]6(C)C5CC=C5[C@@H]7CC(C)(C)CC[C@]7(C(=O)O[C@@H]7O[C@H](CO)[C@@H](O)[C@H](O)[C@H]7O)CC[C@]56C)C4(C)C)O[C@H](C(=O)O)[C@@H](O)[C@@H]3O)OC[C@H]2O)[C@H](O)[C@H](O)[C@H]1O (stereo not given in full) | – | 351% [at 11.5 µM]
7 | COc1ccc([C@H]2OC[C@H]3[C@@H]2CO[C@@H]3c2ccc(O[C@@H]3O[C@H](CO)C(O)[C@H](O)[C@H]3O)c(OC)c2)cc1OC (stereo not given in full) | – | 25.1% [at 25.6 µM]
8 | CC(=O)NC(Cc1ccccc1)C(=O)NC(C(=O)O)C(C)C (stereo not drawn) (Ac-Phe-Val-OH; configuration not given here) | – | -21%
9 | CN1C(=O)N(c2cc(Cl)cc(Cl)c2)C(=O)[C@@]1(C)Cc1ccc(Br)cc1 | – | 300%
10 | COC(=O)C1=COC(O[C@@H]2O[C@H](CO)[C@@H](O)[C@H](O)[C@H]2O)[C@@H]2[C@@](C)(O)[C@@H](OC(=O)/C=C/c3ccccc3)C[C@]12O (stereo not given in full) | 13 µM (active) | –
